Assay results from the supplement of paper PMC10849652.
About 7,900 targets were measured; listed, in parts, are those with a hit and a random draw of the rest. About 0.6% of all pairs of compound and target were hits.

Tests used:
Test in all cases: log2 fold change, soluble protein after heating vs DMSO (PISA); higher = thermal stabilisation; K562 cells, 10 uM, 30 min; active = over 0.2 and 3.5 SD of the protein, either way, in both replicates (recomputed)
bafetinib = compound: Cc1ccc(NC(=O)c2ccc(CN3CC[C@H](N(C)C)C3)c(C(F)(F)F)c2)cc1Nc1nccc(-c2cncnc2)n1 [bafetinib]
How it was run: (§1)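 Soluble protein was quantified by TMTpro 16plex LC-MS/MS after channel sums were equalised. It was obtained as the supernatant after 21,000xg for 90 min from pooled aliquots of K562 cells (2×10^6 cells/mL, 10 μM compound, 30 min) heated for 3 min across 48°C-58°C and extracted in PBS with 0.5% NP-40 at 4°C. Thermal stability values are relative to control samples and come from duplicates. They are given as log2 fold changes.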

[1] = compound: Cc1cccc(CC(=O)N2CCc3c2ccc(-c2cn(C)c4ncnc(N)c24)c3F)n1
How it was run: as §1

nilotinib = compound: Cc1cn(-c2cc(NC(=O)c3ccc(C)c(Nc4nccc(-c5cccnc5)n4)c3)cc(C(F)(F)F)c2)cn1 [nilotinib]
How it was run: as §1

[2] = compound: Cc1nc(Nc2n[nH]c3c2CN(C(=O)N[C@H](CN(C)C)c2ccccc2)C3(C)C)c2sccc2n1
How it was run: as §1

dasatinib = compound: Cc1nc(Nc2ncc(C(=O)Nc3c(C)cccc3Cl)s2)cc(N2CCN(CCO)CC2)n1 [dasatinib]
How it was run: as §1

[3] = compound: Cc1ncc(-c2ccnc(Nc3ccc(S(C)(=O)=O)cc3)n2)n1C(C)C
How it was run: as §1

[4] = compound: Cn1cc(-c2ccc3c(c2)CCN3C(=O)Cc2cccc(C(F)(F)F)c2)c2c(N)ncnc21
How it was run: as §1

[5] = compound: Cn1cc(-c2ccc3nnc(C(F)(F)c4ccc5ncccc5c4)n3n2)cn1
How it was run: as §1

tipifarnib = compound: Cn1cncc1[C@@](N)(c1ccc(Cl)cc1)c1ccc2c(c1)c(-c1cccc(Cl)c1)cc(=O)n2C [tipifarnib]
How it was run: as §1

mubritinib = compound: FC(F)(F)c1ccc(/C=C/c2nc(COc3ccc(CCCCn4ccnn4)cc3)co2)cc1 [mubritinib]
How it was run: as §1

Measured: log2 fold change

JMJD6 isoform 3 (UniProt Q6NYC1)
inactive: bafetinib -0.067 | [1] 0.06 | nilotinib -0.011 | [2] -0.254 | dasatinib -0.009 | [3] -0.098 | [4] -0.008 | [5] -0.047 | tipifarnib 0.036 | mubritinib -0.065

LRBA, A0A494BZW2
inactive: bafetinib -0.041 | [1] 0.044 | nilotinib 0.019 | [2] -0.016 | dasatinib -0.144 | [3] 0.053 | [4] -0.076 | [5] 0.123 | tipifarnib -0.26 | mubritinib -0.03

MAP3K7 (UniProt O43318)
inactive: bafetinib 0.029 | [1] 0.085 | nilotinib -0.105 | [2] -0.028 | dasatinib -0.038 | [3] 0.059 | [4] -0.095 | [5] -0.026 | tipifarnib -0.064 | mubritinib 0.046

MIEF1 (UniProt L0R8F8)
inactive: bafetinib -0.077 | [1] -0.001 | nilotinib -0.1 | [2] 0.067 | dasatinib 0.001 | [3] -0.093 | [4] 0.022 | [5] -0.053 | tipifarnib -0.03 | mubritinib -0.039

KCTD10 (UniProt Q9H3F6)
inactive: bafetinib -0.059 | [1] -0.036 | nilotinib 0.002 | [2] -0.088 | dasatinib 0.056 | [3] 0.074 | [4] 0.012 | [5] 0.153 | tipifarnib 0.058 | mubritinib -0.009

LSR (UniProt Q86X29)
active: [2] -0.254
inactive: bafetinib 0.068 | [1] -0.057 | nilotinib 0.024 | dasatinib 0.003 | [3] 0.009 | [4] 0.072 | [5] 0.018 | tipifarnib 0.011 | mubritinib 0.01

MAP1LC3B2 (UniProt A6NCE7)
inactive: bafetinib -0.044 | [1] -0.029 | nilotinib -0.006 | [2] -0.023 | dasatinib -0.024 | [3] 0.072 | [4] 0.019 | [5] -0.011 | tipifarnib 0.007 | mubritinib 0.018

ITIH4 (UniProt Q14624)
inactive: bafetinib -0.319 | [1] 0.117 | nilotinib -0.259 | [2] 0.194 | dasatinib 0.039 | [3] 0.225 | [4] 0.148 | [5] 0.114 | tipifarnib -0.038 | mubritinib -0.134

LIMA1 isoform 4 (UniProt Q9UHB6)
UniProt Q9UHB6, sequence (Q9UHB6 whole entry, looked up): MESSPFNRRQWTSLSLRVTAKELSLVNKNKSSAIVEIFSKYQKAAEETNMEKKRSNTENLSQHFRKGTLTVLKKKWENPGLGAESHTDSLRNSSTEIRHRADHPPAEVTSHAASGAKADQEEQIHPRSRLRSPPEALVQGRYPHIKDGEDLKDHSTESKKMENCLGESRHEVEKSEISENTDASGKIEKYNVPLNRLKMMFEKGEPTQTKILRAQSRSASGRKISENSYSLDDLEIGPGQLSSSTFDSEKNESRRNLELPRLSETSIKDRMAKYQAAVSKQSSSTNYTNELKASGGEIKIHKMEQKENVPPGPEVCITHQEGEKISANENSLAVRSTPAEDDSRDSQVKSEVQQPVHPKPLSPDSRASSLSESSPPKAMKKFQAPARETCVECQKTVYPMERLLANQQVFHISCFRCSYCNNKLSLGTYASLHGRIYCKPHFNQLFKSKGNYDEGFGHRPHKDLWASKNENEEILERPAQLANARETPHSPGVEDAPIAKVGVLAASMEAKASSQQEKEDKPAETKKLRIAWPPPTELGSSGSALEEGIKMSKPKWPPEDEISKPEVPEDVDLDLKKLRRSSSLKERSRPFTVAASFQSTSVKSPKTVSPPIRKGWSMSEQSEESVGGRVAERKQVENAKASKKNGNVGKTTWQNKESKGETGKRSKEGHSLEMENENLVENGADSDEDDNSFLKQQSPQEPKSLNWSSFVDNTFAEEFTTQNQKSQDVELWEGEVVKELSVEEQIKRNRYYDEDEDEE
inactive: bafetinib -0.115 | [1] 0.019 | nilotinib -0.136 | [2] -0.112 | dasatinib 0.179 | [3] 0.052 | [4] -0.154 | [5] -0.071 | tipifarnib 0.088 | mubritinib 0.019

KPNA1 (UniProt P52294)
UniProt P52294, sequence (P52294 whole entry, looked up): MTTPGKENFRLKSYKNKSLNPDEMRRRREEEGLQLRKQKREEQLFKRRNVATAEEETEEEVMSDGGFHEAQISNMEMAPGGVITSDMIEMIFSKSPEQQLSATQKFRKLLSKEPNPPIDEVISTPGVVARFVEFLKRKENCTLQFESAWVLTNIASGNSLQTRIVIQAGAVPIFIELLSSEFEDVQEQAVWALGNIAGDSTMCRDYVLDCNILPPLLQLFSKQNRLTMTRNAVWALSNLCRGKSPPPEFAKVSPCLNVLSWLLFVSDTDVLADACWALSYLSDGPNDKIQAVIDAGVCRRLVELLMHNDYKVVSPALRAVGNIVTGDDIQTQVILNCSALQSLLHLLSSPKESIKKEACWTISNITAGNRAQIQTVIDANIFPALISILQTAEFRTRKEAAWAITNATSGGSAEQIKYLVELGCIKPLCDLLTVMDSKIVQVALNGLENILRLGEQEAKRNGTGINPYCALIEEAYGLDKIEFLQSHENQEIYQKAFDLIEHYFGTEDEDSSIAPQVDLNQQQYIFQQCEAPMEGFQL
inactive: bafetinib 0 | [1] -0.02 | nilotinib -0.103 | [2] -0.074 | dasatinib 0.003 | [3] 0.047 | [4] -0.089 | [5] -0.008 | tipifarnib -0.088 | mubritinib -0.06

MFN1 (UniProt Q8IWA4)
inactive: bafetinib -0.114 | [1] -0.034 | nilotinib -0.005 | [2] -0.05 | dasatinib -0.054 | [3] 0.02 | [4] 0.032 | [5] -0.019 | tipifarnib 0.123 | mubritinib -0.01

MED16 (UniProt Q9Y2X0)
UniProt Q9Y2X0, sequence (Q9Y2X0 whole entry, looked up): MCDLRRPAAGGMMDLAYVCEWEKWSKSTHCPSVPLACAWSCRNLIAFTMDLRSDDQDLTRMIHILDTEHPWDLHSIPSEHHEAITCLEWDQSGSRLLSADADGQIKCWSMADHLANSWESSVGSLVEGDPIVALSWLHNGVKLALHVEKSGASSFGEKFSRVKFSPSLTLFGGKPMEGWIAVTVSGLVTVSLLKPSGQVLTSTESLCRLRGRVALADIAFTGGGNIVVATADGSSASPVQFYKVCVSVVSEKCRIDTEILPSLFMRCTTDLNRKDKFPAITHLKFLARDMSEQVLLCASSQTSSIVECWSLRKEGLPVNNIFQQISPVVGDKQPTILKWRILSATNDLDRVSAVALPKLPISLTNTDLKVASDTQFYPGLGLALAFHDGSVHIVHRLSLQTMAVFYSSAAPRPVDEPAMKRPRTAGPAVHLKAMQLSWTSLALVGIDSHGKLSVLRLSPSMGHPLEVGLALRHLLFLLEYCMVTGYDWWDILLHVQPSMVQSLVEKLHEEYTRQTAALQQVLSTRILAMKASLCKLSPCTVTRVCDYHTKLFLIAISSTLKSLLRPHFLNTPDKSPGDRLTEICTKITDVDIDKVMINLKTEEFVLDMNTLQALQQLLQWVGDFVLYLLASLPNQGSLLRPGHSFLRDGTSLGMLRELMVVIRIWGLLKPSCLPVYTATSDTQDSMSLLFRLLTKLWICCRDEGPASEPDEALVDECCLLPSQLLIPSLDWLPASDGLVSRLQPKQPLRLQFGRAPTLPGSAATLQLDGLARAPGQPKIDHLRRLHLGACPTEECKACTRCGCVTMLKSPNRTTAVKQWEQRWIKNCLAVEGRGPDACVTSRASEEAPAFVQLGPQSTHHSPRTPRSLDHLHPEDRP
inactive: bafetinib 0.018 | [1] -0.009 | nilotinib -0.014 | [2] -0.092 | dasatinib 0.141 | [3] -0.287 | [4] -0.144 | [5] 0.009 | tipifarnib -0.029 | mubritinib 0.024

MED1 (UniProt Q15648)
UniProt Q15648, sequence (Q15648 whole entry, looked up): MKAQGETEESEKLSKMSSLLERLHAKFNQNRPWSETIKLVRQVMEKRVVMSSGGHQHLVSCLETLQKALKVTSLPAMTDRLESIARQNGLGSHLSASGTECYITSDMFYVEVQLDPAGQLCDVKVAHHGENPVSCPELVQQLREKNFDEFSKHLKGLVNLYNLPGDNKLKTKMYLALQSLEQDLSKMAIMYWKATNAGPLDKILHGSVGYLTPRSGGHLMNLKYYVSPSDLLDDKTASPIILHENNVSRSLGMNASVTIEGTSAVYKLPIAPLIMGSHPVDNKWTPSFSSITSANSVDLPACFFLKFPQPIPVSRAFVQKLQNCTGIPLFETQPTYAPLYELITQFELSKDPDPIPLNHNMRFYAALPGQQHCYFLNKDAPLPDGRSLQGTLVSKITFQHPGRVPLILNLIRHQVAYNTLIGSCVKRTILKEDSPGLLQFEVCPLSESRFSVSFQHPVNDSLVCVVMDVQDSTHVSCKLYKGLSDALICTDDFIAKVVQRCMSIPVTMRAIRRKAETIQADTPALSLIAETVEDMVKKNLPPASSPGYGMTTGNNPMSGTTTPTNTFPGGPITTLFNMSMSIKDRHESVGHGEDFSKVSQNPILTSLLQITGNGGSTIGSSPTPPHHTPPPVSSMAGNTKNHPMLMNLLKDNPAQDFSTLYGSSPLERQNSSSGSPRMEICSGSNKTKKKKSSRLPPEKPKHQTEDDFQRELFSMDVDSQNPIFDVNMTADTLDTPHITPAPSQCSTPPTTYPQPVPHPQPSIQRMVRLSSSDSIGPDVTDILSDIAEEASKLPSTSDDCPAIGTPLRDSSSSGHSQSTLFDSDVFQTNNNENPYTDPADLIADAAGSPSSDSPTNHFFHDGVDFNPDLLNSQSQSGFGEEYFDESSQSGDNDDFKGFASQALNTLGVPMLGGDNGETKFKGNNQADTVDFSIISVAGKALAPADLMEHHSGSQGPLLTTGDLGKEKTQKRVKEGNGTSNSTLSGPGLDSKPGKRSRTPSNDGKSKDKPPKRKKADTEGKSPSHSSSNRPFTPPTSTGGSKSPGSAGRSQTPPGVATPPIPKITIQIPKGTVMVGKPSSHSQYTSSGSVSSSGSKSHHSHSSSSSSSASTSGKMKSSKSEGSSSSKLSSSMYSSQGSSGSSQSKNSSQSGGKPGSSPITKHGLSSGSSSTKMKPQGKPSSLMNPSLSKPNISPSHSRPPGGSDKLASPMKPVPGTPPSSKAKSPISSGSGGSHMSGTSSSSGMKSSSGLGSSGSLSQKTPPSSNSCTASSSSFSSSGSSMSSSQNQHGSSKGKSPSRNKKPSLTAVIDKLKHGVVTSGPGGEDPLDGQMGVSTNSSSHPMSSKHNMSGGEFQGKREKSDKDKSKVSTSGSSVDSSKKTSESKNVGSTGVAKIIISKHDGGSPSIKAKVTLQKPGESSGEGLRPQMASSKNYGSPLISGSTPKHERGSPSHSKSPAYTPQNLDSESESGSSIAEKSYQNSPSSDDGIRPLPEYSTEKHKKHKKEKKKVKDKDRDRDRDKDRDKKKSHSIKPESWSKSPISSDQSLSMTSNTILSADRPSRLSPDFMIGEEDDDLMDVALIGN
active: [3] -0.217
inactive: bafetinib 0.016 | [1] -0.018 | nilotinib 0.057 | [2] 0 | dasatinib 0.037 | [4] -0.064 | [5] -0.089 | tipifarnib 0.069 | mubritinib 0.004

LARP4B (UniProt Q92615)
inactive: bafetinib 0.022 | [1] -0.025 | nilotinib -0.055 | [2] -0.192 | dasatinib -0.072 | [3] -0.092 | [4] -0.052 | [5] -0.031 | tipifarnib -0.008 | mubritinib -0.038

JAK3 (UniProt P52333)
inactive: bafetinib -0.013 | [1] -0.056 | nilotinib -0.01 | [2] 0.082 | dasatinib -0.028 | [3] -0.02 | [4] -0.019 | [5] 0.044 | tipifarnib 0.052 | mubritinib -0.061

MCUR1 (UniProt Q96AQ8)
inactive: bafetinib 0 | [1] 0 | nilotinib 0.015 | [2] 0.015 | dasatinib -0.037 | [3] -0.004 | [4] 0.031 | [5] -0.091 | tipifarnib -0.028 | mubritinib 0.044

LARP4 isoform 4 (UniProt Q71RC2)
UniProt Q71RC2, sequence (Q71RC2 whole entry, looked up): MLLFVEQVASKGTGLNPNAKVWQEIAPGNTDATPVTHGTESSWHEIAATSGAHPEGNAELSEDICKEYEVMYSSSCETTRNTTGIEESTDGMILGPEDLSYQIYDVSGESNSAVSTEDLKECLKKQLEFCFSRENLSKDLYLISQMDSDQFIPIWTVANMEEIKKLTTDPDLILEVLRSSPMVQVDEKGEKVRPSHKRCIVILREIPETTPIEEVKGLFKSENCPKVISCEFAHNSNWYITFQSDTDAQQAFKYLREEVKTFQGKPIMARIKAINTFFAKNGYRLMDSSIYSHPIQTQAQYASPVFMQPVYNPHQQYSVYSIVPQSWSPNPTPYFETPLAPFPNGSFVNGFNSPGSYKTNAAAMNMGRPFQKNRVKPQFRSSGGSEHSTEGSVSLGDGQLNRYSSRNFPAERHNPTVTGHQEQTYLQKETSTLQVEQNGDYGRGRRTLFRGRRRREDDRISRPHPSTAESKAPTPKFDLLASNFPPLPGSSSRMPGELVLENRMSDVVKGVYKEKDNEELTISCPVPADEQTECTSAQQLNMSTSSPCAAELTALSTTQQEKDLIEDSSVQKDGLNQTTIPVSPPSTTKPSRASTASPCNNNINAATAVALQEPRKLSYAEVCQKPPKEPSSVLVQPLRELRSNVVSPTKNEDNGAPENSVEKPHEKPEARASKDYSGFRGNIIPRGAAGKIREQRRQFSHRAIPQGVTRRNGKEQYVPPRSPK
inactive: bafetinib 0.022 | [1] -0.027 | nilotinib -0.073 | [2] -0.147 | dasatinib 0 | [3] -0.028 | [4] -0.078 | [5] -0.103 | tipifarnib 0.071 | mubritinib -0.046

MFN2 (UniProt O95140)
inactive: bafetinib -0.106 | [1] 0.068 | nilotinib -0.002 | [2] -0.022 | dasatinib -0.024 | [3] -0.01 | [4] -0.004 | [5] 0.018 | tipifarnib -0.004 | mubritinib 0.019

KDM1A isoform 2 (UniProt O60341)
inactive: bafetinib 0.007 | [1] 0.014 | nilotinib -0.078 | [2] -0.059 | dasatinib -0.07 | [3] -0.001 | [4] -0.002 | [5] -0.011 | tipifarnib -0.108 | mubritinib 0.095

LBR (UniProt Q14739)
UniProt Q14739, sequence (Q14739 whole entry, looked up): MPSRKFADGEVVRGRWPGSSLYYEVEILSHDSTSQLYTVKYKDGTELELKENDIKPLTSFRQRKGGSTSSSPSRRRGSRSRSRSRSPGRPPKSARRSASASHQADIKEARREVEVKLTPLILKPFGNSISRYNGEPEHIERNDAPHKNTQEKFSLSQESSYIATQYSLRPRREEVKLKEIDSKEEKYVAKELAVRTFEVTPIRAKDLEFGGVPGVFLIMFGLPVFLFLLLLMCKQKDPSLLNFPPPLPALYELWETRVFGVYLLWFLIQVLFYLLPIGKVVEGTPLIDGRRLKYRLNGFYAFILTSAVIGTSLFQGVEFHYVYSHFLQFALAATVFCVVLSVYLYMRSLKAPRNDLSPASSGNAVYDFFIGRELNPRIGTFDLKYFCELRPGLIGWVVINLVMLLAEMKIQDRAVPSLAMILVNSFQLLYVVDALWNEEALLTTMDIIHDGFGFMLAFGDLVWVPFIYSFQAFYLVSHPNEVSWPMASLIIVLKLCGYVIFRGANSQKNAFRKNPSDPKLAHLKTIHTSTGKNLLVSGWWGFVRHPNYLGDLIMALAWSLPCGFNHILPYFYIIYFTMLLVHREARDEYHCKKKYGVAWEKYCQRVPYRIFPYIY
inactive: bafetinib 0.113 | [1] 0.101 | nilotinib -0.201 | [2] -0.007 | dasatinib -0.017 | [3] -0.018 | [4] 0.041 | [5] 0.012 | tipifarnib -0.141 | mubritinib 0.026

MAIP1 (UniProt Q8WWC4)
inactive: bafetinib -0.147 | [1] 0.005 | nilotinib 0.027 | [2] 0.007 | dasatinib -0.021 | [3] -0.004 | [4] 0.031 | [5] 0.028 | tipifarnib -0.047 | mubritinib -0.006

LEO1 (UniProt Q8WVC0)
inactive: bafetinib -0.003 | [1] 0.008 | nilotinib -0.125 | [2] -0.045 | dasatinib 0.049 | [3] -0.094 | [4] -0.026 | [5] 0.023 | tipifarnib -0.009 | mubritinib 0.035

MIEN1 (UniProt Q9BRT3)
inactive: bafetinib 0.023 | [1] -0.013 | nilotinib -0.029 | [2] -0.037 | dasatinib -0.041 | [3] -0.08 | [4] 0.08 | [5] 0.139 | tipifarnib 0.083 | mubritinib 0.018

IGF2R (UniProt P11717)
active: bafetinib -0.338
inactive: [1] 0.021 | nilotinib -0.02 | [2] -0.087 | dasatinib -0.023 | [3] 0.021 | [4] 0 | [5] 0.023 | tipifarnib 0.045 | mubritinib 0.003

LIAS (UniProt O43766)
inactive: bafetinib -0.034 | [1] -0.079 | nilotinib 0.038 | [2] 0.003 | dasatinib 0.028 | [3] -0.059 | [4] -0.017 | [5] 0.059 | tipifarnib 0.098 | mubritinib 0.002

KNTC1 (UniProt P50748)
inactive: bafetinib -0.013 | [1] 0.043 | nilotinib -0.064 | [2] -0.026 | dasatinib -0.047 | [3] 0.042 | [4] -0.073 | [5] 0 | tipifarnib -0.108 | mubritinib 0.004

IMMT isoform 2 (UniProt Q16891)
inactive: bafetinib -0.081 | [1] 0.11 | nilotinib -0.007 | [2] -0.002 | dasatinib 0.144 | [3] -0.022 | [4] -0.037 | [5] 0.037 | tipifarnib 0.065 | mubritinib 0.066

MAPRE3 (UniProt Q9UPY8)
inactive: bafetinib -0.037 | [1] 0.038 | nilotinib -0.012 | [2] -0.038 | dasatinib -0.042 | [3] 0.021 | [4] -0.041 | [5] 0.061 | tipifarnib -0.037 | mubritinib 0.027

MAPKAPK5 (UniProt Q8IW41)
inactive: bafetinib 0.123 | [1] -0.014 | nilotinib 0.057 | [2] -0.035 | dasatinib -0.031 | [3] 0.052 | [4] -0.065 | [5] -0.074 | tipifarnib -0.083 | mubritinib 0.075

LARP1 (UniProt Q6PKG0)
inactive: bafetinib 0.049 | [1] 0.024 | nilotinib -0.063 | [2] -0.014 | dasatinib 0.014 | [3] -0.028 | [4] -0.067 | [5] -0.043 | tipifarnib 0.047 | mubritinib -0.011
